Bioassay records from PubChem BioAssay.
Most compounds without a hit are left out; they make up all but 12% or so of the library.
Pf growth 48h: inhibits P. falciparum growth in the first generation, 48 h; P. falciparum luciferase growth in erythrocytes, 48 h; Potency, µM (doses to about 28.7 µM), inactives show at the top dose activity change, negative = inhibition, usual class: inhibitors; 310,000 compounds, 5.9% hits; also: % is scaled to controls: 0 for no effect and ±100 for the full control effect
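Here the parasites carry a stable luciferase gene and grow inside erythrocytes in Albumax-based RPMI medium with compound for one erythrocytic cycle. Activity is scored as loss of luminescent signal.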
SARS PLP yeast: SARS-CoV PLP inhibition in yeast. S. cerevisiae expressing SARS-CoV PLpro, growth rescue. Potency, µM (series often up to 32.9 µM), for the others: top-dose activity, positive = growth rescue, hits mostly activators. 330,000 compounds, 0.19% hits. AID 485353; calls by dose curve; also: 0% is about no effect; nearly all actives have a fitted effect of over 55% in size
HCV inh: HCV inhibition | Huh7.5.1 HCVcc-Cre infection, luciferase reporter, 44 h | Potency, µM (doses to about 41.8 µM), without a hit: at the highest dose activity change, negative = inhibition, most hits filed as inhibitors | 340,000 compounds, 3.4% hits; also: % is scaled to controls: 0 for no effect and ±100 for the full control effect
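HCVcc-Cre virus at an moi near 0.5 was added right after compound to cells cultured 4 h from seeding (1,000 cells/well). Luciferase activity was determined 44 h later, 15 min after substrate addition at RT.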
AMA1 RON2 block: disrupts binding of P. falciparum AMA1 to RON2. AlphaScreen AMA1-biotinylated RON2 peptide binding. Potency, µM (doses to about 58.2 µM), inactives show at the top dose activity change, negative = inhibition, hits mostly inhibitors. 360,000 compounds, 0.2% hits. AID 720542;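 also: 0% = vehicle wells and -100% = peptide control; nearly all actives have a fitted effect of over 45% in size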
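AMA1 (3D7) with his tag at 25 nM final met compounds first, then biotinylated RON2 peptide at 25 nM; detection used donor plus acceptor beads, 10 µg/mL apiece, read by AlphaScreen after 30 min at room temperature.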
Pf growth 96h: inhibits malaria parasite growth, 96 h; P. falciparum luciferase reporter growth, 96 h; Potency, µM (highest dose often 28.7 µM), without a hit: at the highest dose activity change, negative = inhibition, actives largely listed as inhibitors; 320,000 compounds, 6.9% hits; also: % is scaled to controls: 0 for no effect and ±100 for the full control effect
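Erythrocytes infected with luciferase-expressing P. falciparum were dispensed at 2% hematocrit and 0.05% parasitemia (final), then incubated with compounds 96 hours at 37 C in 5% CO2. Luminescence after detection reagent addition reported growth.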
NS1 function inh: blocks influenza NS1 protein function | Potency, µM (doses to about 46.1 µM), for the others: at the top dose activity, positive = more growth | 270,000 compounds, 0.4% hits; calls by dose curve; also: actives are rising curves; nearly all actives have a fitted effect of over 50% in size
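Compounds were scored for reversing the slow growth caused by influenza A NS1 in S. cerevisiae, measured by optical density at 600 nm. Assay medium contained 2% galactose at pH 6.0; NS1-free yeast of the same strain were the positive control.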
HCV inh confirm: HCV inhibition, cherry-pick confirmation | shares compounds with HCV inh | HCVcc-Cre infectious virus cell assay, luciferase, inhibition | Potency, µM (series often up to 41.8 µM), for the others: top-dose activity, negative = inhibition, most hits filed as inhibitors | 640 compounds, 78% hits; also: nearly all actives have a fitted effect of over 80% in size
HCV host tox: host cell cytotoxicity counter-screen for HCV inhibitors; 640 compounds, 22% hits; AID 720576; shares compounds with HCV inh; HCV host cell line cytotoxicity counterscreen; Potency, µM (series often up to 41.8 µM), inactives show at the highest dose activity change, negative = cytotoxicity, hits mostly inhibitors;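 also: 44 h compound exposure; % is scaled to controls: 0 for no effect and ±100 for the full control effect; nearly all actives have a fitted effect of over 55% in size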
The depositor's hits bear a star; ? = inconclusive; · = not tested or not shown. Unless noted, calls follow the shape of the dose curve; as a rule, active = well fitted curve in the direction sought with a large enough effect; inconclusive = small, poorly fitted or top-dose-only effect, or another doubt; inactive = no such curve, though single readings can be large; an effect the other way counts as inactive or inconclusive. Potency is read from the fitted curve at half-maximal effect.

SMILES	Pf growth 48h	SARS PLP yeast	HCV inh	AMA1 RON2 block	Pf growth 96h	NS1 function inh	HCV inh confirm	HCV host tox
CC(C)=CCC/C(C)=C/CNC(=O)C[C@H]1C[C@H](C(=O)N2CCCCC2)[C@@]2(C)c3[nH]c4cc(CCC(=O)N(C)C)ccc4c3CCN2C1=O	·	-18%	7.9µM*	-25%	·	·	25µM*	?
Cc1ccc(Cl)cc1N1CCN(S(=O)(=O)c2cc3c(cc2C)NC(=O)CO3)CC1	5%	-6%	-15%	-2%	0%	5%	·	·
CCOc1ccc(CCNc2nc3c(c(=O)n(C)c(=O)n3C)n2CC)cc1OCC	12%	0%	5.6µM*	3%	-9%	-10%	6.3µM*	14µM*
CC(C)(c1cc(Cl)c(O)c(CN2CCOCC2)c1)c1cc(Cl)c(O)c(CN2CCOCC2)c1	·	·	3.2µM*	-7%	·	·	6.3µM*	45%
COc1ccc(Cl)cc1NC(=O)c1ccoc1C	4%	-19%	5.6µM*	-1%	·	-16%	14µM*	8%
CCOC(=O)CCCC(=O)N1CCOCCOCCOCC1	-26%	1%	11%	0%	-17%	2%	·	·
O=C(NNc1ccnc2cc(Cl)ccc12)C1CCCCC1	1.7µM*	3%	2.8µM*	4%	1µM*	·	0.89µM*	1.6µM*
CCCCC(=O)Nc1nc2ccc(C(=O)OC)cc2s1	219%	-7%	?	-3%	383%	·	·	·
O=C(CSc1ccc(Cl)cc1)Nc1ccc(N2CCN(C(=O)c3ccc(Cl)cc3)CC2)cc1	-23%	3%	-10%	-6%	?	12%	·	·
COc1cc2c(c(OC)c1OC)-c1c(cc3c(c1OC)OCO3)C1OC2[C@@H](C)[C@H]1C (stereo partly specified)	?	-3%	-5%	-9%	?	1%	·	·
O=c1c2ccccc2nc2n1CCN2Cc1ccc(Cl)cc1	2.1µM*	-14%	?	-3%	2.3µM*	-31%	6.3µM*	?
c1ccc(C(c2ccccc2)c2noc(CN3CCN(C4CCCC4)CC3)n2)cc1	?	-2%	-9%	-4%	-16%	0%	·	·
Cc1cccc2cc(C#N)c(NCCCNS(=O)(=O)c3ccc(Cl)cc3)nc12	0%	-2%	8.9µM*	79%	-24%	-5%	14µM*	?
Cc1nn(-c2cc(C(F)(F)F)ccc2Cl)c2nc(C(Cl)(Cl)Cl)[nH]c(=O)c12	?	-1%	0%	-1%	?	-23%	·	·
CN(CCOc1ccc(Br)cc1)C(=O)CNC(=O)c1ccc2ccccc2c1	-5%	-36%	?	-8%	0%	-25%	·	·
Cc1ccc(S(=O)(=O)c2nc(S(C)(=O)=O)sc2N2CCC(C)CC2)cc1	?	0%	7%	-16%	?	2%	·	·
O=C(CN1C2=NCCN2c2ccccc21)C12CC3CC(CC(C3)C1)C2	?	-6%	?	-1%	-14%	-7%	28µM*	11%
Cc1noc(C)c1COC(=O)c1ccc(F)c(S(=O)(=O)N2CCCCC2)c1	-9%	-4%	?	7%	-27%	·	28µM*	-36%
NC(=O)c1ncn([C@@H]2O[C@H](CNCc3ccc(-c4cc(C(F)(F)F)ccc4Cl)o3)[C@@H](O)[C@H]2O)n1	·	·	3.2µM*	9%	·	·	-17%	0.025µM*
CC1CN(C)C(C)c2c1oc1ccc([N+](=O)[O-])cc21 (stereo unspecified)	21%	1%	?	-2%	8%	2%	25µM*	23%
C/C(=N\NC(=O)C1COc2ccccc2O1)c1ccccn1 (stereo unspecified)	2.6µM*	30%	4.5µM*	-19%	2.6µM*	-41%	11µM*	?
N#CCc1ccc(OC(=O)c2cccnc2Cl)cc1	·	·	14%	-3%	·	·	·	·
Cc1ccccc1CN1CCN(S(=O)(=O)c2ccc(F)cc2)CC1	?	1%	0%	-18%	58%	-8%	·	·
CCN(CC)CCNC(=S)Nc1ccc2nc(N3CCCC3)cc(C)c2c1	?	-7%	2µM*	-10%	-6%	·	7µM*	-23%
COCCN(C(=O)COC(=O)c1cc2c(s1)CCC2)c1c(N)n(Cc2ccccc2)c(=O)[nH]c1=O	?	1%	?	-16%	?	·	-26%	28%
SMILES	Pf growth 48h	SARS PLP yeast	HCV inh	AMA1 RON2 block	Pf growth 96h	NS1 function inh	HCV inh confirm	HCV host tox
COc1ccccc1NC(=O)C(C)OC(=O)c1cc2ccccc2[nH]1 (stereo unspecified)	9.3µM*	-7%	?	-5%	?	·	7.9µM*	18µM*
O=[N+]([O-])c1ccc(S(=O)(=O)Nc2ccccn2)cc1	4%	-2%	15%	1%	?	1%	·	·
CN(C)CC/C=C1/c2ccc(F)cc2Sc2ccc(Cl)cc21	·	·	8.9µM*	?	·	·	14µM*	17%
COc1ccc([N+](=O)[O-])cc1NC(=O)c1ccco1	56%	-1%	?	10%	28%	0%	?	18%
CCCOc1ccc(/C=N/Nc2cccc([N+](=O)[O-])c2)c(O)c1	?	-15%	?	15%	?	-31%	28µM*	-30%
COc1ccc(-c2nc(SCc3ccccc3)n(S(C)(=O)=O)n2)cc1	36%	-1%	2.8µM*	5%	107%	-7%	-27%	35%
CCOc1ccc(S(=O)(=O)N2CCC(C(=O)NC3CC3)CC2)cc1Cl	?	0%	-8%	20%	-4%	-1%	·	·
CCc1ccc(Nc2ncc3c(n2)CC(c2ccc(OC)cc2)CC3=O)cc1 (stereo unspecified)	?	0%	4µM*	4%	-22%	3%	?	-30%
NC(=NCCc1ccccc1)NS(=O)(=O)c1ccccc1F	9%	9%	14%	-2%	24%	-1%	·	·
CN1CCN(CC#CCn2c3ccccc3c3ccccc32)CC1	?	-3%	4µM*	-13%	217%	-6%	7µM*	13%
COc1ccccc1C(=O)N/C(=C\c1ccc2c(c1)OCO2)C(=O)NCCc1nc2ccccc2[nH]1	-13%	0%	-4%	19%	-19%	17%	·	·
CN(C(=O)c1ccccc1C(=O)OCC(=O)Nc1ccccc1)c1ccccc1	?	3%	-6%	-1%	?	·	·	·
Cc1cccc(NC(=O)CSCC(=O)N(CCC(C)C)c2c(N)n(Cc3ccccc3)c(=O)[nH]c2=O)c1	2%	0%	?	5%	?	·	·	·
